Compound activity as filed in PubChem BioAssay.
Compounds with a hit are over-represented: about 1.8% of the library has one in this group of screens.
Myeloid diff 2: myeloid differentiation induction | ER-HoxA9 myeloid progenitors, lysozyme-GFP differentiation, flow cytometry | calls only at 10 µM | 1% of 360,000 active;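 active = normalized GFP-positive differentiation at or above the plate's own cutoff, the solvent-only control mean plus 3 SD; inconclusive = no clear call, values can overlap the other calls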;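 note: cells exposed to compound for four days before flow analysis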
RPL19A TOR yeast: alters RPL19A-GFP fluorescence in TOR pathway yeast screen | S. cerevisiae RPL19A-GFP strain, flow cytometry, 3 h; hits give low values | percent response vs DMSO, % at 10 µM | 0.3% of 330,000 active;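 active = percent response vs DMSO below 50%; inconclusive = fewer than 70 events counted for the yeast strain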;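 note: median channel GFP fluorescence of the barcoded RPL19A-GFP strain; ratio of sample median GFP to plate DMSO average so 100% = DMSO; lower means less RPL19A-GFP as with rapamycin TOR inhibition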
MEP2 TOR yeast: modulators of TOR pathway MEP2-GFP in S. cerevisiae; GFP response vs DMSO, % at 10 µM; AID 2016; 0.51% of 330,000 active; S. cerevisiae MEP2-GFP strain, flow cytometry GFP, 3 h; 100% = DMSO control level;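 active = GFP response versus DMSO above a set limit, roughly screen mean plus 3 SD, cut at about 180% in these data; inconclusive = fewer than 70 cells counted for a yeast strain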;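 note: median GFP fluorescence of the barcode-gated MEP2-GFP cells per well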
AGP1 TOR yeast: alters AGP1-GFP fluorescence in TOR pathway yeast screen; S. cerevisiae AGP1-GFP multiplex flow cytometry, 3 h; GFP as percent of DMSO wells; GFP response vs DMSO, % at 10 µM; 0.02% of 320,000 active;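 active = GFP response relative to DMSO above a set limit, near screen average plus 3 SD, cut at about 150% in these data; inconclusive = fewer than 70 cells counted for the yeast strain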;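 note: median GFP channel fluorescence of the gated AGP1 strain per well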
CIT2-GFP yeast: yeast TOR pathway CIT2-GFP modulation | S. cerevisiae CIT2-GFP strain, flow cytometry, 3 h; 100 means same as DMSO wells | GFP response vs DMSO, % at 10 µM | 0.065% of 320,000 active | AID 2029;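 active = GFP response relative to DMSO above a set limit, near the screen mean plus 3 SD, cut at about 150% in these data; inconclusive = Fewer than 70 cells measured for a yeast strain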;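 note: ratio of well median GFP fluorescence to mean of DMSO wells on the plate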
LAP4-GFP MLPCN: yeast TOR pathway LAP4-GFP modulation. S. cerevisiae LAP4-GFP multiplex, flow cytometry GFP, 3 h; median GFP as percent of DMSO wells. GFP response vs DMSO, % at 10 µM. AID 2023. 0.34% of 320,000 active;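 active = GFP response vs DMSO above a set limit, about the screen mean plus 3 SD, cut at about 150% in these data; inconclusive = under 70 cell events counted for the yeast strain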
Myeloid diff: compounds promoting myeloid differentiation | shares compounds with Myeloid diff 2 | ER-HoxA9 myeloid progenitors, GFP/Mac1 double-positive flow | calls only | 2% of 2,300 active | AID 651706;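 active = share of green or green-and-red cells above 9 and 9% in run 1 or 4 and 3% in run 2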
GFP autofluor: compound fluorescence in myeloid differentiation counter-screen | shares compounds with Myeloid diff 2 | fluorescence response, % (no concentration beside the values) | ER-HoxA9 myeloid progenitors, no estrogen, GFP autofluorescence flow cytometry; vehicle wells 0%, positive control 100% | AID 651707 | 7.4% of 2,300 active;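 active = over 5% cells positive for green fluorescent reporter, or over 2% positive for both it and APC stain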;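 note: range taken on the double positive population between DMSO and positive control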
The depositor's hits bear a star; i = inactive; ? = inconclusive; · = not tested or not shown; + = active, no number.

SMILES | Myeloid diff 2 | RPL19A TOR yeast | MEP2 TOR yeast | AGP1 TOR yeast | CIT2-GFP yeast | LAP4-GFP MLPCN | Myeloid diff | GFP autofluor
O=C(NCCc1ccccc1)c1cc2ncc(Br)cn2n1 | i | 105 | 115 | · | 98 | 118 | · | ·
Cc1[nH]nc(-c2ccc(O)cc2O)c1-c1ccc(Cl)cc1 | i | 103 | 101 | 108 | 100 | 115 | · | ·
O=C(Nc1ccccc1C(=O)Nc1ccccc1C(=O)O)c1ccccc1 | i | 107 | 118 | 100 | 107 | 106 | · | ·
CC(=O)c1cc(C#N)c(SCc2ccccn2)nc1C | i | 103 | 110 | 109 | 103 | 118 | · | ·
Cc1c(C(=O)N2CCC(C)CC2)oc2ccc3c(c12)C(O)CC1(CCCCC1)O3 (stereo unspecified) | + | 94 | 96 | 93 | 99 | 92 | i | 1
Cc1ccc(S(=O)(=O)N2CCOCC2)cc1C(=O)NCc1cccs1 | i | 97 | 107 | 105 | 102 | 106 | · | ·
CCC(Oc1nc2ccccc2nc1-c1ccccc1NC(C)=O)C(=O)c1ccccc1 (stereo unspecified) | + | 97 | 93 | 93 | 90 | 93 | i | 0
CCC(C)NC(=S)Nc1ccc2nc(N3CCN(CC)CC3)cc(C)c2c1 (stereo unspecified) | + | 93 | 93 | 106 | 106 | 106 | i | 0
COc1ccccc1NC(=O)CN(c1ccccc1)S(=O)(=O)c1ccccc1 | i | 101 | 111 | 99 | 99 | 95 | · | ·
COc1cccc(C(=O)Nc2ccc(F)cc2F)c1 | i | 99 | 103 | 98 | 100 | 103 | i | 0
Nc1nc(NCCCN2CCOCC2)nc(Nc2cccc(F)c2)c1[N+](=O)[O-] | i | 93 | 93 | 100 | 94 | 104 | · | ·
COc1ccc(-n2ncc3c(=O)n(CC(=O)N(C(C)C)C(C)C)cnc32)cc1 | i | 104 | 104 | 106 | 104 | 102 | · | ·
COc1ccc(COc2ccsc2C(=O)Nc2ccc(Cl)cc2)cc1 | i | 96 | 99 | 97 | 95 | 105 | i | 0
CCCOn1nnnc1-c1ccccc1 | i | 106 | 108 | 97 | 116 | 98 | i | 0
Cc1ccc2nc(N3CCN(c4cccc(C)c4C)CC3)c3nnnn3c2c1 | i | 107 | 106 | 107 | 118 | 107 | · | ·
NC(=O)COC(=O)CC1CC2CCC1C2 (stereo unspecified) | i | 97 | 104 | 92 | 96 | 87 | · | ·
CC(C)(C)c1nnc(NC(=O)Nc2ccc(Cl)cc2)s1 | + | 106 | 108 | 113 | 114 | 113 | i | 0
CC(C)(C)NC(=O)C(c1ccncc1)n1c(=O)c(-c2ccco2)nc2ccccc21 (stereo unspecified) | i | · | · | · | · | · | · | ·
O=C1N/C(=C/c2cccs2)C(=O)N1Cc1ccccc1F | i | 104 | 97 | 102 | 99 | 95 | · | ·
O=C(O)CCC(=O)NNC(=O)CCC1CCCCC1 | i | 93 | 93 | 97 | 96 | 99 | · | ·
COc1cccc(C(=O)COC(=O)CCC(=O)c2ccccc2)c1 | i | 105 | 105 | 105 | 104 | 108 | · | ·
COc1ccc(S(=O)(=O)Nc2ccc3c(c2)C(=O)N([C@@H](C)CO)C[C@@H](C)[C@H](CN(C)C(=O)CCCN(C)C)OCCCC[C@H](C)O3)cc1 | i | · | · | · | · | · | · | ·
CNc1ccccc1C(C)(C)c1cc(-c2cccc(Br)c2)no1 | + | 94 | 97 | 101 | 100 | 106 | i | 81*
COc1cccc(NC(=S)N2CCN(C(c3ccccc3)c3ccccc3)CC2)c1 | i | 104 | 107 | 100 | 106 | 98 | i | 0
CCCCNC(=O)CCc1nc2cccnc2n1Cc1ccc(OC)cc1 | i | 102 | 104 | 102 | 95 | 102 | · | ·
SMILES | Myeloid diff 2 | RPL19A TOR yeast | MEP2 TOR yeast | AGP1 TOR yeast | CIT2-GFP yeast | LAP4-GFP MLPCN | Myeloid diff | GFP autofluor
COc1cccc(N=C(N)N=C(N)N)c1 | + | 101 | 98 | 102 | 91 | 106 | i | 0
COc1ccc(C2C(C#N)=C(C)NC3=C2C(=O)CC(C)(C)C3)cc1 (stereo unspecified) | i | 98 | 97 | 106 | 104 | 95 | · | ·
O=C(CN1C(=O)NC2(CCc3ccccc3C2)C1=O)NCc1ccco1 (stereo unspecified) | i | 114 | 103 | 99 | 110 | 97 | i | 0
FC(F)(F)c1ccc(N2CCN(c3cc(-c4ccccc4)nc4ncnn34)CC2)nc1 | i | 98 | 99 | 96 | 99 | 108 | i | 1
COc1cc(CN2CCN(Cc3ccc4cc(F)ccc4n3)CC2CCO)cc(OC)c1 (stereo unspecified) | i | 99 | 98 | 108 | 98 | 93 | i | 0
COc1ccc(Cc2nnc(NC(=O)C3CCCO3)s2)cc1OC (stereo unspecified) | + | 92 | 96 | · | 88 | 87 | i | 0
O=C(Nc1ccc(Cl)c(Cl)c1)c1ccc(Cl)c(Cl)c1 | i | 104 | 106 | 100 | 105 | 104 | · | ·
CC(C)NC(=O)N(C)C[C@H]1Oc2ccc(NS(=O)(=O)c3cccs3)cc2C(=O)N([C@H](C)CO)C[C@@H]1C | i | 98 | 93 | 98 | 104 | 94 | i | 0
Cc1ccc2nc3c(cc2c1)CN(Cc1ccco1)C(=NCC1CCCO1)S3 (stereo unspecified) | i | 98 | 98 | 100 | 100 | 97 | i | 0
COc1cc(C#Cc2c(-c3cncn3C)n(C)c3ccc(-c4ccc5[nH]ccc5c4)cc23)cc(OC)c1 | i | 97 | 101 | 89 | 97 | 111 | i | 98*
N#C/C(=C\Nc1ccc2cn[nH]c2c1)c1nc(-c2ccc(Cl)cc2)cs1 | + | 94 | 95 | 92 | 90 | 94 | + | 0
CCc1ccc(/C=C/c2c[nH]c3ccccc23)[n+](CC)c1 | + | · | · | · | · | · | i | 7.0*
O=C(CSc1nnc(-c2ccccc2Br)o1)N1CCN(C(=O)c2ccco2)CC1 | i | 95 | 95 | 102 | 100 | 102 | i | 0
CCc1ccc2nc3sc(C(=O)N4CCc5ccccc54)c(N)c3cc2c1 | · | 106 | 124 | 102 | 136 | 107 | · | ·
COc1ccccc1NC(=O)CSc1nnc(-c2ccco2)n1Cc1ccco1 | i | 104 | 105 | 109 | 103 | 94 | i | 1
